High-throughput results: PubChem BioAssay, The Scripps Research Institute Molecular Screening Center
TTR transcr act: increases transthyretin transcription. SH-SY5Y TTR promoter Gaussia luciferase, luminescence; 100% = recombinant luciferase protein wells. activation, % at 16.7 µM. actives 1.3% (n = 92,000);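 active means activation above the mean of all tested compounds plus 3 SD, cut at about 9.5% in these data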;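 further: cells exposed to compounds for one day before reading; 0% = median of all test compound wells on the plate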
TTR inh HuH7: decreases TTR transcription in HuH7 cells in activator counter-screen. HuH7 TTR promoter-Gaussia luciferase reporter, luminescence. actives 4% (n = 1,100). shares compounds with TTR transcr act. inhibition, % at 16.7 µM;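 active means average inhibition above the solvent-only control wells' mean plus 3 SD, cut at about 15% in these data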;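 further: 0% = cells with DMSO only and 100% = cells with inhibitor control FD; inhibitors lower well luminescence so higher value means more inhibition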
TTR up confirm: confirmation of human transthyretin transcription activators. shares compounds with TTR transcr act. SHSY5Y TTR promoter Gaussia luciferase, luminescence; 100% = purified Lucia enzyme wells, no cells. activation, % at 16.7 µM. 1,100 tested, under 10 active. AID 1117280;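 active means mean activation above a set limit taken from the earlier primary screen, cut at about 11% in these data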;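 further: 0% = DMSO-treated cells and 100% = recombinant Lucia luciferase without cells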
The depositor's hits bear a star. The sample as a whole holds a higher share of hits than the screen did.

SMILES	TTR transcr act	others
COc1ccc(C2CC(c3ccccc3)=NN2C(=O)CCC(=O)O)cc1 (centres undefined)	1
COCCn1c(SCC(=O)NCCCN2CCCC2=O)nc2ccccc2c1=O	3
CCOc1ccc(C(C)=O)cc1COC(=O)c1ccccc1C(=O)N(C)Cc1ccccc1	2
CC(=O)N/C(=C\c1ccccc1)C(=O)N1CCOCC1	-2
C[C@@H]1CN([C@H](C)CO)C(=O)CCCn2nncc2CO[C@H]1CN(C)C(=O)c1cc(-c2ccccc2)on1	3
COc1ccc(OC)c(C=NNC(=O)c2ccccc2NS(=O)(=O)c2cccs2)c1	-2
CC(C)(c1ccccc1)c1ccc(OCCn2cnc3ccccc3c2=O)cc1	0
COc1cc(SC)ccc1C(=O)NCc1ccc(C)cc1	-2
CCN(CC)CCOc1ccc(-c2c(C)c3c(ccc4ccccc43)oc2=O)cc1	1
Cc1ccccc1-c1nc(CSc2nc3c(c(=O)[nH]2)CCC3)c(C)o1	1
Cc1ccccc1OCC(=O)NNC(=S)NC(=O)c1ccco1	1
CCOC(=O)CN1C(=O)N2C[C@H]3CON(C)[C@H]3C[C@H]2c2ccccc21	-1
c1ccc(CCNc2ccc3nncn3n2)cc1	5
C[C@@H]1CN([C@@H](C)CO)C(=O)c2cccc(NS(C)(=O)=O)c2O[C@H]1CN(C)Cc1ccc(C(=O)O)cc1	5
Cc1cccc(NS(=O)(=O)c2ccc3c(c2)NC(=O)CC(=O)N3)c1	13*	TTR inh HuH7=-11;TTR up confirm=-1
CC1(c2cccc(Br)c2)NC(=O)N(CC(=O)Nc2ccc(N3CCCCC3)cc2)C1=O (centres undefined)	0
CC1([N+](=O)[O-])COC(C=Cc2ccccc2)OC1 (centres undefined)	-2
N#Cc1cccc(NC(=O)CN2NS(=O)(=O)c3ccccc3C2=O)c1	11*	TTR inh HuH7=-12;TTR up confirm=-1
O=C(COCc1nc2ccccc2c(=O)[nH]1)NCC1CCCCC1	13*	TTR inh HuH7=-15;TTR up confirm=0
Cc1ccc(CC(=O)NC(C)CCc2ccccc2)cc1 (centres undefined)	4
Nc1nonc1C(=O)NCCNc1ccc([N+](=O)[O-])cc1	0
CN(CC(=O)Nc1ccccc1Br)C(=O)c1ccncc1	0
N#CC(CCc1ccc([N+](=O)[O-])cc1)(CCc1ccc([N+](=O)[O-])cc1)C(N)=O	0
Nc1sccc1C(=O)c1ccccc1	9.9*	TTR inh HuH7=-6;TTR up confirm=-1
Cc1cccc(-c2nc(CSc3nc4c(c(=O)[nH]3)CCC4)c(C)o2)c1	1
SMILES	TTR transcr act	others
Cc1cc(Br)cc2c1N(C)C(=O)C2(c1ccc(O)cc1)c1ccc(O)cc1	47*	TTR inh HuH7=-5;TTR up confirm=2
C=CCOc1ccc(/C=C2\SC(=S)N(C(C(=O)O)c3ccccc3)C2=O)cc1 (centres undefined)	0
COc1ccc(Cl)cc1C(=O)NNC(=O)CCNS(=O)(=O)c1ccccc1	-1
COc1ccc(NC(=O)C2CCCN(C(=O)Nc3ccc(F)cc3)C2)cc1OC (centres undefined)	0
Cc1ccc(C(=O)C2=C(O)C(=O)N(CC3CCCO3)C2c2ccccc2F)o1 (centres undefined)	0
CCOc1ccc(C(NC(C)=O)c2ccc(OC)c(OC)c2)cc1 (centres undefined)	11*	TTR inh HuH7=-5;TTR up confirm=1
CCCS(=O)(=O)C/C(N)=N/OC(=O)c1ccc(Cl)cc1	-1
Cc1cc(C)nc(NS(=O)(=O)c2ccc(NC(=O)C3CC(=O)N(c4ccccc4)C3)cc2)n1 (centres undefined)	-1
O=C(NCc1ccccc1Cl)NC(=O)c1ccccc1	0
CCOC(=O)c1sc(N(Cc2ccccc2)C(=O)CCl)nc1C	-1
Cc1cc(C)c2c(N)c3cccc(C)c3nc2n1	12*	TTR inh HuH7=-4;TTR up confirm=3
COC(=O)[C@@]1(Sc2ccccc2)CC(=O)N[C@@H]1c1ccccc1	1
CC[n+]1c(C)sc2c(C)cc(C)cc21	26*	TTR inh HuH7=-3;TTR up confirm=0
COc1cccc2cc(C(C)N(CCCN3CCOCC3)C(=S)Nc3cccc(C)c3)oc12 (centres undefined)	-1
CC(C)N1CCCCC(NC(=O)c2ccc(Br)cc2)C1=O (centres undefined)	2
Cc1ccc(NC(=O)CC2SC(=NC3CCCCC3)NC2=O)cc1 (centres undefined)	0
CC1(C2CC2)NC(=O)N(CC(=O)N2CCN(S(=O)(=O)c3ccc(F)c(F)c3)CC2)C1=O (centres undefined)	-1
CN(Cc1ccc(Cl)cc1Cl)C(=O)Cc1ccc(S(=O)(=O)N2CCOCC2)s1	20*	TTR inh HuH7=-6;TTR up confirm=-1
COC(=O)[C@H](CCSC)NC(=O)NCc1ccccn1	19*	TTR inh HuH7=-17;TTR up confirm=1
O=C(CC1(CC2=NS(=O)(=O)c3ccccc3N2)CCCC1)NCCc1ccccc1	-1
CCOC(=O)c1c(C)[nH]c(C)c1C(=O)COC(=O)c1sccc1C	11*	TTR inh HuH7=-16;TTR up confirm=0
